Pf apPOL inh = Pf-apPOL DNA polymerase inhibition; Recombinant Pf-apPOL, molecular beacon fluorescence, 1.5 h; inhibition, % at 10 µM; hit rate 0.25% among 210,000
mHTT CaM bind = inhibitors of human mutant huntingtin-calmodulin interaction; hit rate 3.6% among 190,000; AID 1671202; P42858; inhibition, % at 15 µM; AlphaScreen His-mHTT/GST-CaM binding, luminescence;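 further: 0% = both proteins with DMSO and 100% = one protein alone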
Numbers without * were called inactive; i = inactive; · = not tested or not shown. Shown are actives, neighbours in structure and some others; about 3.5% of the full set was active somewhere. No stated cut-off is given here; in the data, active means inhibition above about 50%; inactive means the rest.

SMILES	Pf apPOL inh	mHTT CaM bind
CC(=Cc1ccccc1)C=C1SC(=S)N(C(Cc2ccccc2)C(=O)O)C1=O (stereo unspecified)	-135.0	85.3*
O=C(O)Cc1nn(Cc2ccccc2)c(=O)c2ccccc12	-5.0	-0.6
CCOc1nn(CC)cc1C(=O)N1CCN(c2cccc(Cl)c2)CC1	-12.0	90.8*
O=S(=O)(Nc1cc(F)cc(F)c1)c1c[nH]c2ncccc12	0.8	-6.2
CC(=O)N1c2ccc(S(=O)(=O)NCCN(C)Cc3ccccc3)cc2CC1C (stereo unspecified)	-2.2	-4.0
Cc1ccc(-c2cc(-c3ccc(F)cc3)c(C#N)c(N)n2)o1	-3.9	88.0*
COc1ccc(-c2csc(Nc3cc(C)ccn3)n2)cc1OC	1.8	47.0
COc1ccc(NCc2ccccc2Br)cc1OC	6.1	73.1*
CSc1cccc(NC(=O)Cn2ccc3c(=O)[nH]ccc32)c1	18.6	1.3
COc1ccc(Nc2nc(Cl)nc(Nc3cccc([N+](=O)[O-])c3)n2)cc1	-0.8	78.0*
C1=Nc2ccccc2/C1=C(\c1ccncc1)c1c[nH]c2ccccc12	-3.9	27.4
CCC(=O)N1CCc2c(c(-c3nc(-c4ccccc4F)no3)nn2C)C1	-0.3	-3.1
CCSc1nnc(NC(=O)Cc2csc(Nc3cccc(C(F)(F)F)c3)n2)s1	-8.7	11.4
CCNC(=O)C1Cc2ccc(OC)cc2N2CCN(c3ccc(OC)cc3)CC12 (stereo unspecified)	-3.3	16.6
O=C1NC(=Nc2ccccc2)S/C1=C/c1cc(I)ccc1O	-5.5	52.0*
O=C(NC(Nc1cccc([N+](=O)[O-])c1)C(Cl)(Cl)Cl)c1cccc(Cl)c1 (stereo unspecified)	-1.1	86.0*
CCOc1ccc(NC(=O)c2c(NCc3ccccn3)sc3c2CCC3)cc1	-15.0	59.0*
Cc1sc(N)nc1-c1ccc(Cl)cc1	-19.6	-7.1
Cc1cc(C(=O)NC2CC2)c2cc(F)ccc2n1	1.5	0.3
Cc1ccc(Nc2ccc(NC(=O)Nc3ccc(F)cc3F)cc2)nn1	-13.9	-7.1
CC1=NN(c2ccc(C)c(C)c2)C(=O)/C1=C/c1ccc([N+](=O)[O-])cc1	3.1	53.0*
O=C(CSc1nn2c(SCC(=O)c3cccs3)nnc2s1)c1cccs1	4.8	17.0
COc1ccc(C2=NN(C(C)=O)C(c3ccccc3OCc3ccccc3)O2)cc1 (stereo unspecified)	6.8	22.0
Cc1cccc(C(=O)N2CCN(c3cc(C)ccc3C)C(=O)C2C)c1 (stereo unspecified)	1.0	8.0
O=C(c1ccccc1)N1CCC(n2nc(-c3ccsc3)ccc2=O)CC1	-2.7	99.3*
SMILES	Pf apPOL inh	mHTT CaM bind
CC(Oc1cccc2cccnc12)C(=O)O (stereo unspecified)	-1.6	2.2
O=C(O)C1(c2ccc([N+](=O)[O-])cc2)CCCC1	-2.3	94.5*
Cc1ccc(N(CC(=O)N(C)C)S(C)(=O)=O)cc1C	-7.2	1.7
CCOc1ccc(N2C(=O)NC(=O)/C(=C\c3ccc(O)c(OCC)c3)C2=O)cc1	-3.1	6.0
COc1ccc(-c2nc3ccc(N=Cc4cc5c(cc4[N+](=O)[O-])OCO5)cc3o2)cc1	-4.6	21.0
Cc1ccc(N=Cc2c(C)[nH]c3ccccc23)cc1[N+](=O)[O-]	4.5	16.0
O=C(CC1C(=O)NCCN1C(=S)NC(=O)C1CC1)OCC1CCCO1 (stereo unspecified)	-2.0	-2.0
COc1ccc(-c2csc(Nc3cccc(C(=O)O)c3)n2)cc1	1.1	19.2
N#Cc1ccc(Oc2ccc(N)cc2)cc1	-4.2	0.3
CN(C)c1ccc(N2CC(=O)SC2=NC#N)cc1	·	55.2*
CCCN(CC1CC1)c1cc2c(c3c1ccn3C)C1CCC2O1 (stereo unspecified)	-4.3	39.8
O=C(O)CSc1nnc(-c2ccc(Cl)cc2)n1-c1ccccc1	-0.7	-8.9
CC1C(=O)N(Cc2cn(Cc3ccco3)nn2)CCS(=O)(=O)N1Cc1ccc(-c2ccc(F)cc2Cl)cc1 (stereo unspecified)	4.4	81.0*
CCCC(=O)N1CCc2cc(OC)c(OC)cc2C1COc1ccc(OC)cc1 (stereo unspecified)	-0.5	6.8
Oc1ccc(/C=N/n2cnnc2)c(O)c1	·	i
OCCN(CCO)CC(O)COCC12CC3CC(CC(C3)C1)C2 (stereo unspecified)	-3.3	100.1*
CC1C(=O)C(C)C(c2ccc(N(C)C)cc2)NC1c1ccc(N(C)C)cc1 (stereo unspecified)	-80.6	77.0*
CC(=O)Nc1ccc(N/C=C(\C#N)c2nc(-c3cccc(Br)c3)cs2)cc1	-10.7	3.8
